From PubChem BioAssay (NCATS)
Records with an inconclusive call do not appear. Entries that show only a call come without a potency. The source made the active and inactive calls. The call rests on the fitted dose curve; in most records, active means well fitted inhibition curve with a large enough effect; inconclusive means small, poorly fitted or top-dose-only effect; inactive means flat fitted curve, though single readings scatter.

What follows are molecules tested against Calcium and integrin-binding protein 1 (Homo sapiens) (UniProt Q99828) (assay: Primary qHTS for Identification of Calcium Integrin Binding Protein 1 (CIB1) Competitor (AID 1508620;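 further: GST tagged CIB1 binding a fluorescein labelled alphaIIb integrin peptide tracer; top concentration of the series differs between compounds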)). Details: CIB1-GST / FITC-alphaIIb peptide fluorescence polarization; series mostly up to 114 µM.
How it was run: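 Fluorescence polarization competition: CIB1-GST (1 uM final) preincubated with compound 15 min at room temperature, then FITC-labeled alphaIIb peptide (100 nM final) added for another 15 min. Polarization read at Ex 480/Em 540.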

Calcium and integrin-binding protein 1 (Homo sapiens), sequence (Q99828 whole entry, looked up): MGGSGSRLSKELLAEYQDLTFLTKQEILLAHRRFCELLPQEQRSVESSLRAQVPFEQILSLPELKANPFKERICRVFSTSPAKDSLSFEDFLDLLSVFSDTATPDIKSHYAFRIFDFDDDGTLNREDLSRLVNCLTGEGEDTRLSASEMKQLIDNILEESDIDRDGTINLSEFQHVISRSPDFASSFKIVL

| SMILES | Potency |
| --- | --- |
| O=S(=O)(Nc1ccc(-c2ccccc2)cc1)c1ccc(NCc2ccc(Br)cc2O)cc1 | inactive |
| Cc1cc2c(s1)c1cnn(Cc3cc(OC(F)(F)F)ccc3F)c(=O)c1n2C | inactive |
| COc1cccc(N2C(=O)c3ccccc3C2=O)c1 | inactive |
| C=C(C)c1cc2c(s1)c1cnn(Cc3ccccc3F)c(=O)c1n2C | inactive |
| O=[S+]([O-])(Nc1ccc(C2CCNCC2)cc1)c1ccc(NCc2ccc(Cl)cc2O)cc1 | inactive |
| CC1(C)CC(=O)C2=C(C1)NC(Nc1nc3ccccc3o1)=NC21CCCCC1 | inactive |
| Cc1cc(NS(=O)(=O)c2ccc(NC(=O)CCc3ccc(Cl)c(Cl)c3)cc2)no1 | inactive |
| Cc1ccc(-c2ccc(=O)n(CC(=O)N(C)C(C)c3cccs3)n2)cc1 (stereo not given) | inactive |
| Cc1nc(C)c(-c2ccc3ncnc(NCCc4cnc[nH]4)c3c2)s1 | inactive |
| Cc1ccnc(NC(=S)Nc2cccc([S+](=O)([O-])Nc3ccccc3F)c2)c1 | inactive |
| CNC(=O)C1CCN(c2nc(-c3ccc(Br)cc3)cs2)CC1 | inactive |
| COc1ccc(NC(=O)c2[nH]c(C)c(C(C)=O)c2C)cc1S(=O)(=O)Nc1ccc(C#N)cc1 | inactive |
| CC(C)c1cccc(-n2cnc3cc(C(=O)N4CCCCC4)ccc32)c1 | inactive |
| Cc1ccc(S(=O)(=O)N2CCN(c3nc(-c4ccco4)nc4ccccc34)CC2)cc1 | inactive |
| Cn1nnnc1Sc1ncnc2scc(I)c12 | inactive |
| CC(C)(C)c1ccc(C(=O)NCC(=O)OC(C(=O)Nc2cc(C(F)(F)F)ccc2Cl)c2ccccc2)cc1 (stereo not given) | inactive |
| COc1ccc(C2Nc3ccccc3C(=O)N2Cc2ccccc2Cl)cc1COc1ccc(NC(C)=O)cc1 (stereo not given) | inactive |
| O=S(=O)(c1ccsc1)N1CCN(c2nc(-c3cccs3)nc3ccccc23)CC1 | inactive |
| CCNc1ncnc2ccc(-c3ccc4c(c3)OCO4)cc12 | inactive |
| CC(=O)Nc1sc2c(c1-c1ccc3c(c1)OCO3)CCNC2 | inactive |

| SMILES | Potency |
| --- | --- |
| Cc1cccc(-n2cnc3cc(C(=O)N4CCOCC4)ccc32)c1 | inactive |
| CC(=O)N1c2ccc(S(=O)(=O)Nc3ccc(C)c(C)c3)cc2CC1C (stereo not given) | inactive |
| CCCCNC(=S)NCCCN(Cc1ccc(Cl)c(Cl)c1)c1ccc(Br)cn1 | inactive |
| O=S(=O)(NC1CCC(NS(=O)(=O)c2c(F)cccc2F)CC1)c1ccc2c(c1)OCCO2 (stereo not given) | inactive |
| C#CCOc1ccc(-c2nnc3n2N=C(c2ccc(OC)c(OCC(C)=O)c2)CS3)cc1 | inactive |
| O=S(=O)(Nc1ccccc1)c1ccc(NCc2cccc(Cl)c2O)cc1 | inactive |
| O=C1CCc2cc(S(=O)(=O)Nc3ccccn3)ccc2N1 | inactive |
| COc1cccc(C2c3c(ncn(CCN4CCOCC4)c3=N)Oc3ccc4ccccc4c32)c1 (stereo not given) | inactive |
| CC(=O)N1CCCc2cc(S(=O)(=O)Nc3ccc(C)c(C)c3)ccc21 | inactive |
| COc1ccc(C2Nc3ccccc3C(=O)N2CCO)cc1COc1c(C)cc(NC(C)=O)cc1C (stereo not given) | inactive |
| CC(=O)N1CCc2cc(S(=O)(=O)N3CCN(S(=O)(=O)c4c(F)cccc4F)CC3)ccc21 | inactive |
| CC(C)(C)NC(=O)Nc1nnc(-c2ccncc2)s1 | inactive |
| NC(=O)C1CCN(c2nc(-c3ccc(C(F)(F)F)cc3)cs2)CC1 | inactive |
| Cc1ccc(OCCn2c(CCNCC3CCCCC3)nc3ccccc32)cc1 | inactive |
| Cc1ccc(-c2cc(C(=O)Nc3ccc(-n4cccn4)cc3)c3ccccc3n2)cc1C | inactive |
| CC1=C(C(=O)Nc2ccon2)C(c2ccccc2Br)N=C(Nc2nc3ccccc3o2)N1 (stereo not given) | inactive |
| CC(C)c1nc2c(cnn2C)c(=O)n1N | inactive |
| O=C(COC(=O)CNC(=O)c1ccccc1)Nc1cc(C(F)(F)F)ccc1Cl | inactive |
| NC(=O)c1c(-c2ccccc2)no[n+]1[O-] | inactive |
| COc1ccc(-c2cncc(NC(=O)c3cccs3)c2)cc1OC | inactive |
